Bioassay records as filed in PubChem BioAssay.
In the library only some 17% were active in any assay of this set; here they are far more common.
TGFb inhibitor: TGF-b pathway inhibition; HepG2 CAGA-GFP TGF-b/SMAD3 reporter, GFP fluorescence, 18 h; TGF-beta stimulated, 500 pg/mL final; Potency, µM (series often up to 46.1 µM), actives largely listed as inhibitors; 410,000 compounds, 1.2% hits; further: nearly all actives have a fitted effect of over 65% in size
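Inhibition of TGF-beta-driven CAGA-GFP reporter expression in HEPG2 cells is measured by cellular GFP fluorescence after 18 h stimulation with 500 pg/mL recombinant TGF-beta in 1% FBS medium at 37 degrees C.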
HepG2 tox: kills HepG2 cells in TGF-b inhibitor counter-screen. AID 588856. 410,000 compounds, 0.76% hits. Potency, µM (highest dose often 46.1 µM), usual class: cytotoxic. HepG2 CAGA-GFP viability, ATP luminescence, 18 h
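CellTiter-Glo luminescence gave cytotoxicity after 18 hours at 37 degrees C. The cells were HepG2 CAGA-GFP in 1% FBS DMEM, stimulated with 500 pg/mL TGF-beta after compound addition. %Activity was normalised to no-cell wells (complete cell-killing) and DMSO (no toxicity), and curves were fitted and classified.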
ATXN2 expr inh: inhibitors of ATXN2 expression. Potency, µM (titrated, usually from 57 µM), hits mostly inhibitors. HEK-293 ATXN2-luciferase reporter, luminescence, 24 h. 360,000 compounds, 0.72% hits. AID 1745845; further: nearly all actives have a fitted effect of over 55% in size
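qHTS (up to 57 uM final) was run with 24 h compound exposure of reporter cells at 37 °C. Each well was multiplexed: SteadyGlo luminescence measured ATXN2-luciferase expression after a fluorogenic Gly-Phe-AFC viability readout (25 uM final).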
DT40 TDP1 no CPT: qHTS for Inhibitors of human tyrosyl-DNA phosphodiesterase 1 (TDP1): qHTS in cells in absence of CPT; DT40 Tdp1-/- hTDP1 cells, no CPT, ATP luminescence, 48 h; Potency, µM (top dose mostly 46.2 µM), usual class: inhibitors; 420,000 compounds, 15% hits; AID 686978, 2013; further: nearly all actives have a fitted effect of over 55% in size
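Growth of hTDP1-complemented DT40 Tdp1-knockout cells is measured by ATP luminescence after at least 48 hr compound exposure at 37 °C, with DMSO substituting for the 20 nM CPT used in the parallel screen.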
S2 tox: viability counter-screen for ATXN expression inhibitors; S2 cells (HEK-293 line with an ATXN2-luciferase reporter) viability, CellTiter-Fluor protease fluorescence, 24 h; Potency, µM (highest dose often 56.7 µM), hits mostly cytotoxic; 400,000 compounds, 0.49% hits; AID 651635; further: nearly all actives have a fitted effect of over 40% in size
DT40 TDP1 CPT: growth inhibition of DT40 Tdp1-/-;hTDP1 cells with camptothecin (screen for TDP1 inhibitors); chicken DT40 Tdp1-/-;hTDP1 cells + 20 nM CPT, ATP luminescence, 48 h; 420,000 compounds, 12% hits; Potency, µM (highest dose often 46.2 µM), most hits filed as inhibitors; AID 686979; further: nearly all actives have a fitted effect of over 55% in size
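Cell growth measured by CellTiter-Glo luminescence after a minimum 48 h, 37 C compound exposure with 20 nM CPT in Tdp1-knockout DT40 cells stably expressing hTDP1, seeded 400/well; qHTS titration format.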
Each line names hits and unclear results; the compound was inactive in the other large screens; ! = not confirmed by another sample. The call rests on the fitted dose curve; in most records, active means well fitted curve in the direction sought with a large enough effect; inconclusive means small, poorly fitted or top-dose-only effect, or another doubt; inactive means no such curve, though single readings can be large; an effect the other way counts as inactive or inconclusive.

CCOC(=O)COn1c(=O)c(-c2ccc(C)cc2)[n+]([O-])c2ccccc21	none (no result: ATXN2 expr inh)
CCOC(=O)C1Nc2ccc(OC(F)(F)F)cc2C2C=CCC12 (stereo not given)	DT40 TDP1 no CPT inconclusive, DT40 TDP1 CPT inconclusive
Cc1ccccc1-c1cnc(C(O)c2ccc(Cl)c(F)c2)[nH]1 (stereo not given)	HepG2 tox 3.16µM, DT40 TDP1 CPT 29.1µM
CCCC(=O)N(c1ccc2oc3c(c2c1)CCCC3)S(=O)(=O)c1cc(C)ccc1C	none (no result: DT40 TDP1 no CPT, DT40 TDP1 CPT)
CCOc1ccc2c(=O)c(Oc3ccccc3)c(C)oc2c1	DT40 TDP1 no CPT 21µM, DT40 TDP1 CPT inconclusive
Cc1ccc(-n2nc(C(=O)N3CCN(c4cc(C)ccc4C)CC3)c3c4ccccc4n(C)c3c2=O)cc1	none
CCCCN(CC)CCNC(=O)c1cc2c(=O)[nH]c3ccccc3c2n1C	DT40 TDP1 no CPT 16µM!, DT40 TDP1 CPT 15µM!
Cc1oc2cc(OC(C)C(=O)O)ccc2c(=O)c1Oc1ccccc1 (stereo not given)	none
COc1ccc(-c2c(=O)n(OCc3nc4ccccc4[nH]3)c3ccccc3[n+]2[O-])cc1	DT40 TDP1 no CPT inconclusive
Cc1cc(C)c(C)c(S(=O)(=O)N(C)CCc2ccccn2)c1C	TGFb inhibitor inconclusive, DT40 TDP1 no CPT 23.1µM, DT40 TDP1 CPT inconclusive
Cc1cc(C)cc(OCC(=O)Nc2cccc(-c3nc4ccccc4[nH]3)c2)c1	TGFb inhibitor inconclusive, S2 tox inconclusive, DT40 TDP1 CPT inconclusive
O=C(c1ccc([N+](=O)[O-])cc1)N1CCN(Cc2ccccc2)CC1	none
CC(C)N1C(=O)c2ccccc2NC(=O)C1C(=O)NC1CC1 (stereo not given)	none (no result: TGFb inhibitor, HepG2 tox, ATXN2 expr inh, S2 tox)
COc1ccc(/C=C\C(=O)c2c(O)ccc3c(C)cc(=O)oc23)cc1OC	TGFb inhibitor inconclusive, DT40 TDP1 no CPT 23.1µM, DT40 TDP1 CPT 16.4µM
O=C(CSc1nc2ccc(Cl)cc2[nH]1)NCCc1ccc(Cl)cc1	TGFb inhibitor inconclusive, DT40 TDP1 no CPT inconclusive, DT40 TDP1 CPT inconclusive
CC(C)(C)c1nnc(NS(=O)(=O)c2ccc(F)cc2)s1	DT40 TDP1 no CPT inconclusive
O=C(CSCC(=O)Nc1nc(-c2ccc3c(c2)OCO3)cs1)Nc1nccs1	DT40 TDP1 no CPT 25.9µM, DT40 TDP1 CPT 11.6µM
O=C1Nc2cc(C(=O)NCCCN3CCCC3)ccc2S/C1=C/c1ccccc1F	TGFb inhibitor inconclusive, DT40 TDP1 no CPT inconclusive, S2 tox inconclusive, DT40 TDP1 CPT 18µM (no result: ATXN2 expr inh)
O=C(Nc1ccc(F)cc1F)c1csc(-c2ccncc2)n1	none
CCOc1cc(/C=C2/SC(=S)N(CC3CCCO3)C2=O)ccc1O (stereo not given)	DT40 TDP1 no CPT 23.1µM, S2 tox inconclusive, DT40 TDP1 CPT inconclusive (no result: ATXN2 expr inh)
Cc1ccc(NC(=S)N(C)Cc2cn(C)c3ccccc23)cc1	DT40 TDP1 no CPT inconclusive, S2 tox inconclusive, DT40 TDP1 CPT 16µM
CCN(CC)C(=O)c1sc2c(c1C)c(=O)n(-c1ccc(Cl)c(Cl)c1)c(=O)n2Cc1cc(=O)n2ccccc2n1	DT40 TDP1 no CPT inconclusive
Cc1cc(C(N)=O)c2ccccc2n1	none
CC(=O)Nc1cc(C(=O)CSc2nnc(C3CC3)n2C2CC2)ccc1O	none (no result: ATXN2 expr inh)
Cc1ccc2nc3c(c(C(=O)OC4CCOC4=O)c2c1)CCCC3 (stereo not given)	none
O=C1CSC(c2ccc([N+](=O)[O-])cc2)N1c1ccccc1F (stereo not given)	none
O=C(/C=C\c1ccccc1)Oc1cccc2cccnc12	TGFb inhibitor inconclusive, S2 tox inconclusive, DT40 TDP1 CPT inconclusive (no result: ATXN2 expr inh)
CCN1C(=O)[C@H]2[C@@H](c3ccc(-c4cccc(Cl)c4)cc3)N[C@@](CC(C)C)(C(=O)OC)[C@H]2C1=O	DT40 TDP1 no CPT 12µM, DT40 TDP1 CPT 18µM
COc1ccc2c(c1)-c1nc(-n3ncc(C(=O)NC[C@@H]4CCCN5CCCC[C@H]45)c3C)ncc1CC2	DT40 TDP1 no CPT 9.2µM, S2 tox 25µM, DT40 TDP1 CPT inconclusive (no result: TGFb inhibitor, HepG2 tox, ATXN2 expr inh)
O=C1[C@H]2[C@@H](c3ccc(C(F)(F)F)cc3)N[C@]3(CCCN(Cc4ccccc4)C3=O)[C@H]2C(=O)N1Cc1ccccc1	DT40 TDP1 no CPT 23µM, S2 tox inconclusive, DT40 TDP1 CPT 23µM
COc1cccc(CNC(=O)CN2C(=O)CSc3ccc(S(=O)(=O)N4CCCCC4)cc32)c1	DT40 TDP1 no CPT inconclusive, DT40 TDP1 CPT inconclusive
CCC(=O)Nc1cccc(NC(=S)NC(=O)c2ccc(Cl)cc2)c1	TGFb inhibitor inconclusive, DT40 TDP1 no CPT 15µM, S2 tox inconclusive, DT40 TDP1 CPT 18µM
COCCCNC(=O)c1ccc2c(c1)nc(C)n2-c1cccc(C)c1	none
Cc1ccc(S(=O)(=O)NNC(=O)C2Cc3c(ccc4ccccc34)O2)cc1 (stereo not given)	DT40 TDP1 no CPT 23.1µM, DT40 TDP1 CPT inconclusive
CC(=O)c1ccccc1OCc1ccc(S(=O)(=O)Cc2ccccc2)cc1	TGFb inhibitor inconclusive, DT40 TDP1 no CPT 20.6µM, S2 tox inconclusive, DT40 TDP1 CPT 25.9µM
CCC(C)[C@H]1CN=C(N)N1CCc1cc(C(F)(F)F)cc(C(F)(F)F)c1 (stereo not given in full)	TGFb inhibitor inconclusive, ATXN2 expr inh inconclusive, DT40 TDP1 no CPT 4.61µM, S2 tox inconclusive, DT40 TDP1 CPT 3.26µM
Cn1cc(C(=O)N2CCN(c3cccc(C(F)(F)F)c3)CC2)c2c3ccccc3n(C)c2c1=O	TGFb inhibitor inconclusive, ATXN2 expr inh inconclusive, DT40 TDP1 no CPT 16µM, DT40 TDP1 CPT 23µM (no result: S2 tox)
O=C1C=CC(=O)C(C2=C3C(=O)N(CCc4ccccc4)CC(=O)N3CCC2)=C1	TGFb inhibitor inconclusive, ATXN2 expr inh inconclusive, DT40 TDP1 no CPT 1.3µM, S2 tox inconclusive, DT40 TDP1 CPT 1.3µM
CC(C)c1c(C(=O)NCC(C)(C)N2CCOCC2)cnn1-c1nccc(-c2ccccc2F)n1	DT40 TDP1 no CPT inconclusive (no result: TGFb inhibitor, HepG2 tox, ATXN2 expr inh)
O=C(COC(=O)C12CC3CC(CC(O)(C3)C1)C2)Nc1ccc(Cl)c(S(=O)(=O)N2CCOCC2)c1	DT40 TDP1 no CPT inconclusive, DT40 TDP1 CPT 29µM
CCN(Cc1ccccc1)S(=O)(=O)c1ccc(C(=O)Nc2nnc(C)o2)cc1	DT40 TDP1 no CPT inconclusive, DT40 TDP1 CPT 23µM
COC(=O)c1ccccc1NC(=O)CSc1nc2ccsc2c(=O)n1Cc1ccc(C(=O)O)cc1	none (no result: ATXN2 expr inh)
Cc1ccc(S(=O)(=O)Nc2ccc(Br)cc2C(NCC(=O)O)c2ccccc2)cc1 (stereo not given)	TGFb inhibitor inconclusive
COc1ccc(-c2ccc(SCC(=O)c3cccs3)nn2)cc1OC	DT40 TDP1 no CPT 16µM, DT40 TDP1 CPT inconclusive
C[C@@H](NCc1cc(Br)cc2[nH]c(=O)c(=O)[nH]c12)P(=O)(O)O	none (no result: TGFb inhibitor, HepG2 tox, ATXN2 expr inh, S2 tox)
CC(C)OCCCNC(=O)C(=O)Nc1c2c(nn1-c1ccccc1)CS(=O)(=O)C2	none
CCOc1ccc(S(=O)(=O)N2CCCC(C(=O)N3CCCC3)C2)cc1 (stereo not given)	DT40 TDP1 no CPT inconclusive, S2 tox inconclusive
COc1ccc2[nH]c(=O)c(-c3noc(-c4ccccc4)n3)cc2c1	DT40 TDP1 no CPT 18.4µM, DT40 TDP1 CPT 20.6µM
